# Giardia kill: Giardia lamblia killing | Giardia lamblia trophozoite viability | activity change, % at 7.66 µM, hits read low | actives 0.15% (n = 340,000) | AID 540267; in the data active = activity change below about -80%; inconclusive = between about -30% and that limit;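 note: parasites exposed to compound for two days anaerobically before the ATP read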
#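 Each well holds 100 Giardia trophozoites and compound. After two days (48 hrs) at 37 deg C in anaerobic conditions, ATP is quantified by luminescence.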
# p53 reactivation: mutant p53 re-activation in reporter cells | H1299 p53-A138V BP100-luciferase reporter, luminescence, 24 h | Potency, µM (titrated, usually from 92.2 µM), most hits filed as activators | actives 0.063% (n = 320,000); note: nearly all actives have a fitted effect of over 45% in size
#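 p53-null H1299 cells stably carrying temperature-sensitive p53-A138V and a BP100-luciferase reporter were pinned with compounds (4-point, 1:5 series) and held 24 hrs at 37 deg C. Luminescence was read 10 min after detection reagent.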
# BRCA1 expr act: BRCA1 expression activation; Potency, µM (series often up to 46.1 µM), hits mostly activators; actives 1.1% (n = 380,000); AID 624202; MCF7-BRCA1-FFLuc reporter, luminescence, 48 h; response scale: scaled: vehicle 0%, 10 µM genistein 100%; note: nearly all actives have a fitted effect of over 80% in size
#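 Luminescence from a BRCA1-driven firefly luciferase in MCF7 cells was the read-out, taken 15 min after substrate addition following 48 h compound exposure at 37 °C. Data were normalized to a 10 microM genistein control and DMSO vehicle.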
# ELG1 DNA repair: blocks ELG1-dependent DNA repair in HEK293T cells; HEK293T ELG1-luciferase reporter, luminescence, 16 h; DNA damage induced by 5-fluorouridine; Potency, µM (highest dose often 46.1 µM), usual class: inhibitors; actives 2.3% (n = 330,000); note: nearly all actives have a fitted effect of over 55% in size
#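 Quantitative HTS, concentration-response format. 2,000 cells/well co-treated with 5-fluorouridine and compound, 16 hr in 5% CO2 at 37 °C; ONE-Glo luminescence read after 30 min.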
# RORgamma inh: ROR gamma (mouse) transcription inhibition. P51450. Drosophila S2 Gal4-RORgamma UAS-luciferase reporter, 20 h. Potency, µM (doses to about 53.6 µM), hits mostly inhibitors. actives 5.4% (n = 310,000); note: nearly all actives have a fitted effect of over 60% in size
# Target sequence (P51450 whole entry, looked up, the tested form may be a part): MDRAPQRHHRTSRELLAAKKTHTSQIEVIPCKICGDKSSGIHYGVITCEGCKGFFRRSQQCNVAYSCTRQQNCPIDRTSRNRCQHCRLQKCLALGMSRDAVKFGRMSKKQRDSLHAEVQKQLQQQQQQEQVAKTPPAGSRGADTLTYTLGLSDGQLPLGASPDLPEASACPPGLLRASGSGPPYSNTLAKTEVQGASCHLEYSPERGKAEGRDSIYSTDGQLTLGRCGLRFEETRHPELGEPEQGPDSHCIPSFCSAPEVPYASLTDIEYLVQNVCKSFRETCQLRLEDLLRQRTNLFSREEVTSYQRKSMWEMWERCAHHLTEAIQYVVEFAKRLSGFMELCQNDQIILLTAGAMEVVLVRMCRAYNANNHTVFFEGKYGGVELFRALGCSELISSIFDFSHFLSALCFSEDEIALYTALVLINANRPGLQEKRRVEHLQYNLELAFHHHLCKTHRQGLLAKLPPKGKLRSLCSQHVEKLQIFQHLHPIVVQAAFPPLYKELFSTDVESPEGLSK
#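 A Gal4/UAS one-hybrid system in insect cells: metallothionein-promoter Gal4–ROR gamma fusion plus Photinus luciferase reporter. Copper sulfate 700 uM final, 20 hr ambient incubation, luminescent detection after 10 min with reagent.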
# Gal4-VP16 FLuc: Gal4-VP16 reporter inhibition counter-screen | Drosophila S2 Gal4-VP16 UAS-luciferase, luminescence, 20 h | Potency, µM (top dose mostly 53.6 µM), hits mostly inhibitors | actives 3.5% (n = 310,000) | AID 2546;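 note: Gal4-VP16 expression switched on by copper sulfate through the metallothionein promoter; nearly all actives have a fitted effect of over 50% in size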
# Hits are given with their value; – = inactive; ? = inconclusive; · = not tested or not shown; [ ] = dose if it differs, or a comment. Shown are actives, neighbours in structure and some others; about 7.6% of the full set was active somewhere. Unless noted, calls come from the whole dose curve; as a rule, active = well fitted curve in the direction sought with a large enough effect; inconclusive = small, poorly fitted or top-dose-only effect, or another doubt; inactive = no such curve, though single readings can be large; an effect the other way counts as inactive or inconclusive.
SMILES,Giardia kill,p53 reactivation,BRCA1 expr act,ELG1 DNA repair,RORgamma inh,Gal4-VP16 FLuc
O=C(CN1CCOCC1)Nc1ccc(S(=O)(=O)N2CCCCCC2)cc1,–,–,–,–,–,–
COc1ccc(NC(=O)N(CCCN(C)C)Cc2cc3cc(OC)ccc3[nH]c2=O)cc1,–,–,–,–,–,–
Cc1nc2c(-c3ccc(F)cc3)c(C)nn2c(N2CCOCC2)c1C,–,–,–,?,–[10 µM],–
COc1ccc(-c2csc(NC(=O)COc3ccc(N(C)S(=O)(=O)c4ccc(C)cc4)cc3)n2)cc1,–,?,–,7.3µM,–,–
CC(C)(C)c1ccc(C(=O)NCC(=O)OCC(=O)Nc2ccccc2[N+](=O)[O-])cc1,–,–,–,?,–,?
O=C(O)/C=C/C(=O)Nc1ccc2c(c1)C(=O)c1ccccc1C2=O,–,–,11µM,?,–,–
CCC(C)NC(=O)c1ccc(-n2c(=S)[nH]c3ccccc3c2=O)cc1 (centres undefined),–,–,–,–,–,–
FC(F)Oc1ccc(-c2csc(=Nc3cccnc3)n2CC2CCCO2)cc1 (centres undefined),–,–,–,?,–,–
C=CCNC(=O)c1sc(-c2ccccc2)nc1C,–,–,–,?,?,?
COc1ccc(NC(=O)c2cc([N+](=O)[O-])ccc2NC(=O)CNCc2ccccn2)c(OC)c1,–,–,–,–,?,–
Cc1ccc(NC(=O)CC2CCCC2)c(Br)c1,–,?,13µM,?,–,–
CCCCCCCC1=NN(c2ccc(S(=O)(=O)O)cc2)C(=O)C1N=O (centres undefined),·,·,–,·,·,·
Cc1cccc(NC(=S)NNc2ncc(C(F)(F)F)cc2Cl)c1,?,–,–,?,16µM,13µM
Cc1cc(C)nc(Sc2ccc([N+](=O)[O-])cc2[N+](=O)[O-])n1,–,–,–,–,8.9µM,?
O=Cc1ccc(C(=O)O)cc1,–,–,–,–,–,–
CCc1ccc(OCC(=O)NNC(=O)c2cnccn2)c(Br)c1,–,–,–,–,?,6.31µM
CS(=O)(=O)N(CCc1ccccc1)CC(=O)Nc1ccc2c(c1)OCO2,–,·,–,·,–,–
Nc1nc(N)nc(-c2cccc(Br)c2)n1,–,·,13µM,·,·,·
O=C(c1nsnc1-c1ccccc1O)N1CCCCC1,–,–,–,–,–,–
CNC(=O)c1ccccc1-c1ccccc1,–,–,–,–,–,–
O=C(NCC1COc2ccccc2O1)c1ccc(F)c(S(=O)(=O)N2CCOCC2)c1 (centres undefined),–,–,–,–,·,·
O=C(CCCN1C(=O)/C(=C/c2ccccc2Cl)SC1=S)N1CCCC1,–,·,–,?,8.9µM,–
CC(C)(C)C(=O)NC(=S)NNC(=O)c1ccc(-c2ccccc2)cc1,–,–,–,?,?,16µM
S=C(NC1CCCC1)N1CCN(C/C=C/c2ccccc2)CC1,–,–,–,18µM,?,?
CN(C)S(=O)(=O)c1ccc(C(=O)NCC(=O)N/N=C/c2ccccc2)cc1,–,–,–,–,–,–
SMILES,Giardia kill,p53 reactivation,BRCA1 expr act,ELG1 DNA repair,RORgamma inh,Gal4-VP16 FLuc
COCCNC(=O)C1CCCN(C(=O)c2nc(C)oc2C)CC1 (centres undefined),·,·,–,·,·,·
CCn1c(=O)c2c3c(sc2n2cnnc12)CCC3,–,–,–,–,–,–
CS(=O)(=O)N(Cc1ccccc1)c1ccccn1,–,–,–,–,–,–
CCOc1ccccc1NC(=S)N1CCN(c2ccc(O)cc2)CC1,–,–,–,?,–,–
CCOc1cc(NC(=S)NCC2CCCO2)c(OCC)cc1NC(=O)c1ccccc1 (centres undefined),–,–,–[1.84 µM],?,6.3µM,11µM
O=C(CC(=O)c1ccccc1O)c1cccc(F)c1,–,?,–,–,7.08µM,?
CN1/C(=C/C=N/n2cnnc2)C(C)(C)c2ccccc21,–,–,–,–,–,18µM

# Screens (PubChem)
